Laboratory results as given in PubChem BioAssay (EPA / NIEHS).
The source made the active and inactive calls. How the source made its calls: active means hit-call score of the fitted dose curve at least 0.9, where 1 is the maximum; inactive means score below 0.9.

Legend:
[1] = ATG_E_Box_CIS: Attagene CIS-FACTORIAL HepG2 Assay for human Enhancer Box (E-box) (AID 2282936); conditions: HepG2 E-box cis-reporter transcription, actives raise or lower the signal
Procedure, shortened: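 First, HepG2 cells receive multiple cis-regulated reporter constructs by transient transfection. Next, chemicals are applied for 24 h. Finally, reporter mRNA is quantified via RT-PCR and capillary electrophoresis, with DMSO as baseline.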

[2] = ATG_M_61_CIS: Attagene CIS-FACTORIAL HepG2 Assay for M61 Transcription Factor (Internal Marker) (AID 2282937); conditions: HepG2 Attagene CIS-FACTORIAL M61 internal marker reporter; actives raise or lower the signal
Procedure, shortened: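 Background-control endpoint: HepG2 cells with cis-regulated reporter constructs, 24 h exposure, reporter mRNA detected via fluorescent primer extension and capillary electrophoresis; values from bidirectional fitting with DMSO baseline.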

[3] = ATG_EGR_CIS: Attagene CIS-FACTORIAL HepG2 Assay for human Early Growth Response 1 (EGR1) (AID 2282938); conditions: HepG2 Attagene CIS-FACTORIAL EGR reporter mRNA; actives raise or lower the signal
Procedure, shortened: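 Endpoint derived by bidirectional fitting versus DMSO vehicle. Method: cis-promoter reporter units transfected into HepG2, 24 h dosing, RNA isolation, RT-PCR with 6-FAM primer extension and HpaI digestion, then capillary electrophoresis fluorescence detection.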

[4] = ATG_M_19_CIS: Attagene CIS-FACTORIAL HepG2 Assay for M19 Transcription Factor (Internal Marker) (AID 2282939); conditions: HepG2 Attagene CIS-FACTORIAL M19 internal marker reporter; actives raise or lower the signal
Procedure, shortened: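 Signals come from fluorescence of labelled reporter-specific PCR fragments resolved by capillary electrophoresis, following 24 h treatment of HepG2 cells transfected with cis-promoter reporter units; activity was fitted in both directions relative to DMSO.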

[5] = ATG_ERE_CIS: Attagene CIS-FACTORIAL HepG2 Assay for Estrogen Response Element (ERE) (AID 2282940); conditions: HepG2 ERE cis-reporter, Attagene RNA transcript; actives raise or lower the signal
Procedure, shortened: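 Fluorescence of capillary-separated, FAM-labelled reporter cDNA fragments indicates reporter mRNA levels in HepG2 cells exposed to chemicals for 24 h. Transient transfection with cis-regulated units; data fitted in both directions against DMSO.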

[6] = ATG_Ets_CIS: Attagene CIS-FACTORIAL HepG2 Assay for human Erythroblast Transformation Specific (ETS) (AID 2282941); conditions: HepG2 ETS cis-reporter transcription, actives raise or lower the signal
Procedure, shortened: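 Steps: transfect HepG2 with multiple reporter units; treat compound 24 h; isolate RNA, DNase-treat, reverse-transcribe; PCR-amplify, label with 6-FAM, digest with HpaI; separate by capillary electrophoresis. Activity fitted both directions versus DMSO.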

[7] = ATG_FoxO_CIS: Attagene CIS-FACTORIAL HepG2 Assay for human Forkhead box O (FoxO) (AID 2282943); conditions: HepG2 Attagene cis-reporter, FoxO element, mRNA; actives raise or lower the signal
Procedure, shortened: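 Read-out: fluorescence of 6-FAM-labelled reporter cDNA fragments resolved by capillary electrophoresis. Transiently transfected HepG2 cells were dosed for 24 h; activity fitted in both directions relative to DMSO controls.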

[8] = ATG_GATA_CIS: Attagene CIS-FACTORIAL HepG2 Assay for human GATA Binding Protein (AID 2282944); conditions: HepG2 GATA cis-element reporter, Attagene multiplex mRNA; actives raise or lower the signal
Procedure, shortened: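 After transfecting HepG2 cells with multiple cis-regulated reporter units, chemicals are dosed for 24 h; isolated RNA undergoes RT-PCR and fluorescent labeling before capillary electrophoresis, with activity expressed against DMSO.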

[9] = ATG_GLI_CIS: Attagene CIS-FACTORIAL HepG2 Assay for human Zinc Finger Protein GLI1 (AID 2282945); conditions: HepG2, Attagene cis-factorial reporter mRNA, GLI element; actives raise or lower the signal
Procedure, shortened: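 Transiently transfected HepG2 cells report endogenous transcription factor activity via cis-element-driven reporter units. After 24 h compound exposure, reporter mRNA was measured by RT-PCR with capillary electrophoresis; bidirectional fitting against DMSO baseline.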

[10] = ATG_GRE_CIS: Attagene CIS-FACTORIAL HepG2 Assay for human Glucocorticoid Response Elements (GRE) (AID 2282947); conditions: HepG2 GRE cis-reporter, Attagene multiplex mRNA; actives raise or lower the signal
Procedure, shortened: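 Endogenous transcription factor activity is read through cis-element reporter constructs transiently transfected into HepG2 cells. After 24 h treatment, labelled RT-PCR products are resolved by capillary electrophoresis; DMSO sets baseline for bidirectional curve fitting.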

[11] = ATG_ISRE_CIS: Attagene CIS-FACTORIAL HepG2 Assay for human Interferon Regulatory Factor 1 (IRF1) binding to an Interferon-Stimulated Response Element (ISRE) (AID 2282948); conditions: HepG2 ISRE cis-reporter (Attagene), mRNA transcription readout; actives raise or lower the signal
Procedure, shortened: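 Transfected HepG2 (multiple reporter transcription units, cis elements) dosed 24 h. RNA → oligo(dT) RT → PCR → 6-FAM primer extension → HpaI → CE. DMSO = negative control/baseline.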

[12] = ATG_M_32_CIS: Attagene CIS-FACTORIAL HepG2 Assay for M32 Transcription Factor (Internal Marker) (AID 2282949); conditions: HepG2 Attagene cis-factorial M32 reporter, mRNA; actives raise or lower the signal;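 further: background control marker of the multiplexed CIS panel rather than a real target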
Procedure, shortened: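 Internal background marker read-out: RT-PCR/capillary electrophoresis fluorescence of reporter transcripts from transiently transfected HepG2 cells after 24 h chemical exposure. Activity fitted bidirectionally relative to DMSO negative control.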

[13] = target: Hypoxia-inducible factor 1-alpha (Homo sapiens) (UniProt Q16665); test: ATG_HIF1a_CIS: Attagene CIS-FACTORIAL HepG2 Assay for human Hypoxia Inducible Factor 1 (HIF1A) (AID 2282951); conditions: HepG2 Attagene cis-factorial HIF1a reporter transcription; actives raise or lower the signal
Procedure, shortened: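 Dosed 24 h, transfected HepG2 cells yielded total RNA whose reporter transcripts were RT-PCR-amplified and sized by capillary electrophoresis using fluorescent labelling; DMSO defined baseline, with gain and loss of signal both fitted.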

[14] = target: Hepatocyte nuclear factor 6 (Homo sapiens) (UniProt Q9UBC0); test: ATG_HNF6_CIS: Attagene CIS-FACTORIAL HepG2 Assay for human Hepatocyte Nuclear Factor 6 (HNF6) (AID 2282952); conditions: HepG2 Attagene cis-factorial HNF6 reporter transcription; actives raise or lower the signal
Procedure, shortened: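 Multiplexed mRNA reporter assay in transfected HepG2; 24 h dosing; RT-PCR plus capillary electrophoresis fluorescence; DMSO-referenced bidirectional curve fitting.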

[15] = target: Heat shock factor protein 1 (Homo sapiens) (UniProt Q00613); test: ATG_HSE_CIS: Attagene CIS-FACTORIAL HepG2 Assay for human Heat Shock Transcription Factor 1 (HSE) (AID 2282953); conditions: HepG2 HSE cis-reporter, Attagene RNA transcription; actives raise or lower the signal
Procedure, shortened: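 Endogenous transcription factor activity captured via cis-promoter reporter units transfected into HepG2; treatment lasted 24 h. Fluorescence intensity of reporter fragments analysed with bidirectional curve fitting, DMSO baseline.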

[16] = ATG_MRE_CIS: Attagene CIS-FACTORIAL HepG2 Assay for human Metal Responsive Element (MRE) (AID 2282954); conditions: HepG2 MRE cis-reporter transcription, Attagene multiplex; actives raise or lower the signal
Procedure, shortened: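 Fluorescent reporter fragments separated by capillary electrophoresis give mRNA induction for the MRE unit after 24 h treatment of transfected HepG2 cells. Endogenous transcription-factor activity is read; DMSO serves as negative control and baseline.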

[17] = ATG_PBREM_CIS: Attagene CIS-FACTORIAL HepG2 Assay for human Phenobarbital-responsive Enhancer Module (PBREM) (AID 2282955); conditions: HepG2 PBREM cis-reporter, Attagene multiplexed transcription; actives raise or lower the signal
Procedure, shortened: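 Transfected liver-derived HepG2 cells exposed 24 h; PBREM reporter transcript quantified via RT-PCR and capillary electrophoresis, with activity in either direction referenced to DMSO.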

[18] = target: Bile acid receptor (Homo sapiens) (UniProt Q96RI1); test: ATG_IR1_CIS: Attagene CIS-FACTORIAL HepG2 Assay for human Nuclear Receptor Subfamily 1 Group H Member 4 (NR1H4), IR1 submotif (AID 2282946); conditions: IR1 reporter transcription, actives raise or lower the signal
Procedure, shortened: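 HepG2 cells transiently transfected with multiple cis-promoter-driven reporter units to measure endogenous transcription factor activity; 24 h exposure. Reporter mRNA read by RT-PCR, FAM labelling, HpaI digestion and capillary electrophoresis. Bidirectional fit versus DMSO.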

[19] = ATG_M_06_CIS: Attagene CIS-FACTORIAL HepG2 Assay for M06 Transcription Factor (Internal Marker) (AID 2282950); conditions: HepG2 Attagene CIS-FACTORIAL M06 internal marker reporter; actives raise or lower the signal
Procedure, shortened: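 HepG2 liver cells, 24 h exposure. Reporter transcripts from transfected cis-element constructs quantified by RT-PCR/capillary electrophoresis fluorescence. Bidirectional curve fit against DMSO.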

[20] = target: Hepatocyte nuclear factor 3-beta (Homo sapiens) (UniProt Q9Y261); test: ATG_FoxA2_CIS: Attagene CIS-FACTORIAL HepG2 Assay for human Forkhead box A2 (FOXA2) (AID 2282942); conditions: HepG2 cis-reporter transcription factor activity, 24 h; actives raise or lower the signal
Procedure, shortened: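 Measured: reporter mRNA induction or loss in HepG2 transiently carrying multiple cis-regulated reporter units, 24 h after dosing. Quantified by RT-PCR plus capillary electrophoresis, normalised to DMSO.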

Measured: AC50

Sequence of Heat shock factor protein 1 (Homo sapiens) (Q00613 whole entry, looked up, the tested form may be a part): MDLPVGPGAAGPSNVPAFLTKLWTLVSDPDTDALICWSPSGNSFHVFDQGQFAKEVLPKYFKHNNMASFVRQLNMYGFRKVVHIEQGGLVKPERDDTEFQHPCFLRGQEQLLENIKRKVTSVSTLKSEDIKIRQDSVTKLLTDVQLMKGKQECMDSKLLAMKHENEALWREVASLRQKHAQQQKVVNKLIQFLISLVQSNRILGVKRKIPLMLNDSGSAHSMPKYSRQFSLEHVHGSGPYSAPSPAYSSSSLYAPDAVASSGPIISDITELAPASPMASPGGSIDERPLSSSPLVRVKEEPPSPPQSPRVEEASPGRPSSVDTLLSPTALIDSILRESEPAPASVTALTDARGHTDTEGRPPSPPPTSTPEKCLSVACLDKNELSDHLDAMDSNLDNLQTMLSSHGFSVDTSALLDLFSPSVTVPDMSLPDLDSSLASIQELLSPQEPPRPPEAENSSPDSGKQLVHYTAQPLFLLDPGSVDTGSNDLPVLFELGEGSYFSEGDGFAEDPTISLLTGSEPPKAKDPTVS
Sequence of Bile acid receptor (Homo sapiens) (Q96RI1 whole entry, looked up): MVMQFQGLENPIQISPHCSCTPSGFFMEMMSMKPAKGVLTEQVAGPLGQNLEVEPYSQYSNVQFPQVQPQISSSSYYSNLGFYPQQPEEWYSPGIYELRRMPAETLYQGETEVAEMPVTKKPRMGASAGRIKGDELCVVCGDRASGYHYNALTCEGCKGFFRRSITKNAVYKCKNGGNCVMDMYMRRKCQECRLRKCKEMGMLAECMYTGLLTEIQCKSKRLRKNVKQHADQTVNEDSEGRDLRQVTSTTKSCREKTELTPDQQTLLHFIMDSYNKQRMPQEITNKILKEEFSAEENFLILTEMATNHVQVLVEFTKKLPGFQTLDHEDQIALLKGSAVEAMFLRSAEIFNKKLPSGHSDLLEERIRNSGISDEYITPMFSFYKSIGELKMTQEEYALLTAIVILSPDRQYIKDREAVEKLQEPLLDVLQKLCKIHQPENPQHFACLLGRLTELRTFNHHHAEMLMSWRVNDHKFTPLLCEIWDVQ
Sequence of Hepatocyte nuclear factor 6 (Homo sapiens) (Q9UBC0 whole entry, looked up): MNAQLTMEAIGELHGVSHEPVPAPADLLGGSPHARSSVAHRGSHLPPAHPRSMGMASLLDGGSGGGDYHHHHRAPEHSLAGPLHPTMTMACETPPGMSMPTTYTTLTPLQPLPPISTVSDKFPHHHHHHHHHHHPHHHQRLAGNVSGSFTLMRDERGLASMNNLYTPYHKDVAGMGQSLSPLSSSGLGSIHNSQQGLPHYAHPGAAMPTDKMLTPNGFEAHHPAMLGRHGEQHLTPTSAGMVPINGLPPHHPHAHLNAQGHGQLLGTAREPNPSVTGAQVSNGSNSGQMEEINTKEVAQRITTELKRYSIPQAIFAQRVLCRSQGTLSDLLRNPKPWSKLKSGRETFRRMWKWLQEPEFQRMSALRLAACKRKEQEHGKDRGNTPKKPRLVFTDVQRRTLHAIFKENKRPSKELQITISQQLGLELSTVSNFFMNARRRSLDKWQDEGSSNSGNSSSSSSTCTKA
Sequence of Hypoxia-inducible factor 1-alpha (Homo sapiens) (Q16665 whole entry, looked up): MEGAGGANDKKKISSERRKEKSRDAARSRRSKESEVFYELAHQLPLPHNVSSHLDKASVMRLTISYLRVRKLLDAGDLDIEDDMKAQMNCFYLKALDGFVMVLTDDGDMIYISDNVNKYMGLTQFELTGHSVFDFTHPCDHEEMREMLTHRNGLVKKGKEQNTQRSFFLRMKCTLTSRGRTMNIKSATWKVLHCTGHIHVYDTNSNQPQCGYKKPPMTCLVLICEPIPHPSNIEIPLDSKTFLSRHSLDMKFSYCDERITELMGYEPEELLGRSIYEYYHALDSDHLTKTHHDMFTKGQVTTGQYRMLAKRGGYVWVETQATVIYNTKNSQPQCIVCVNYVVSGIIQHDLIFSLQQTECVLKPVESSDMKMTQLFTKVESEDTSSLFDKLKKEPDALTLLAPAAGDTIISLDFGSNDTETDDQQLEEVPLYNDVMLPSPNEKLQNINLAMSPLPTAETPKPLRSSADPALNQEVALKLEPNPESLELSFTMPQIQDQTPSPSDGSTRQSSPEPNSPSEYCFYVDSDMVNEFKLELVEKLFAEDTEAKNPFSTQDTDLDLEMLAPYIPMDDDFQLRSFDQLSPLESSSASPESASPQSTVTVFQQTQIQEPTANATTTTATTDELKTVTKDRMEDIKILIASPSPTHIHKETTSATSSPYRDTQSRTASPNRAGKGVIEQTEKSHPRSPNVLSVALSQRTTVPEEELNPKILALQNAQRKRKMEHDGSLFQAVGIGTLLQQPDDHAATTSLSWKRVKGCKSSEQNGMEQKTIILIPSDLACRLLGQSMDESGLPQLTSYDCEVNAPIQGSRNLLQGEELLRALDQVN
Sequence of Hepatocyte nuclear factor 3-beta (Homo sapiens) (Q9Y261 whole entry, looked up): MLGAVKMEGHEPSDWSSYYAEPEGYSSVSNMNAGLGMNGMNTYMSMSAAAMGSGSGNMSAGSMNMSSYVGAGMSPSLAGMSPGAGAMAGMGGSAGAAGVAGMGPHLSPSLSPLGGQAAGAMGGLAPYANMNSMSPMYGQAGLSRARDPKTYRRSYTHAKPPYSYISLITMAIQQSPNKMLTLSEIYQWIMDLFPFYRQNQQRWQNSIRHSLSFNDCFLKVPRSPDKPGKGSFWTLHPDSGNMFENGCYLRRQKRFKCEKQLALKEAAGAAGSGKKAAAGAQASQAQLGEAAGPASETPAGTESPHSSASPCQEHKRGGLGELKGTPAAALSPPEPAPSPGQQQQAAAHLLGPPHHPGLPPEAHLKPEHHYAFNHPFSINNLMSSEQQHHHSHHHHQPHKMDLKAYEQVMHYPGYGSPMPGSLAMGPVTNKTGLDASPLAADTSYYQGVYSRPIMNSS

COC(=O)c1cc(Cl)ccc1[N+](=O)[O-]
not listed: [18] | [19] | [20]
inactive: all other assays above

CC(=O)OC1C2(C)CCC(C2)C1(C)C (stereo unspecified)
not listed: [11] | [17] | [20]
inactive: all other assays above

CCOC(=O)CC(C(C)=O)C(C)=O
not listed: [14] | [18] | [20]
inactive: all other assays above

CCCCCCCCCCCSCC(=O)O
active: [1] 100 µM | [3] 82.6 µM | [11] 74.1 µM | [13] 124 µM | [14] 100 µM | [15] 159 µM | [16] 106 µM
not listed: [18] | [19] | [20]
inactive: all other assays above

CC(=O)c1ccc[nH]1
not listed: [17] | [20]
inactive: all other assays above

CC1=NN(c2cc(S(=O)(=O)O)ccc2Cl)C(=O)C1N=Nc1ccccc1 (stereo unspecified)
not listed: [15] | [20]
inactive: all other assays above

N#[N+]c1ccc2c(S(=O)(=O)[O-])cccc2c1O
not listed: [10] | [11] | [18]
inactive: all other assays above
